This passage reports growth results from PubChem BioAssay (NCI).

Among the test systems are NCI-H23 lung; NCI-H226 lung; NCI-H322M lung; NCI-H460 lung; HOP-92 NSCLC; NCI-H522 lung; A549/ATCC NSCLC; 786-0 renal; COLO 205 colon; DU-145 prostate; K-562 leukemia; MDA-MB-231 breast; RXF 393 renal; SF-268 CNS; SF-295 CNS; SF-539 CNS; UACC-257 melanoma; M14 melanoma; MALME-3M melanoma; HOP-62 NSCLC.
Test in all cases: NCI-60 one-dose screen, 48 h (100 = growth as untreated, 0 = no growth, -100 = all killed)
Common to all, as to details: 10 µM unless noted

About 83,000 compounds went through this panel and 20% of them were active in at least one assay; those are over-represented in the sample as a whole.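 Assay: single dose, 48 h. Readout: percent growth (0 = no net growth; negative = cell death). Active: <10.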 Unmarked numbers belong to inactive results. Activity calls are given as the source filed them.

As for `CCCCC(CCc1ccc([N+](=O)[O-])cc1)(C(C)=O)C(=O)OCC` (centres undefined), the growth with NCI-H23 lung is 95.7%; with NCI-H226 lung, 89.7%; with NCI-H322M lung, 108%; with NCI-H460 lung, 105%; in the assay with HOP-92 NSCLC, 91.5%; in the assay with NCI-H522 lung it was 104%. The growth in the assay on A549/ATCC NSCLC is 100%; in the assay on 786-0 renal, 98.2%; in the assay on COLO 205 colon, 111%; in the assay with DU-145 prostate, 102%; with K-562 leukemia, 99.7%; with MDA-MB-231 breast, 98.2%. Further, the growth in the assay with RXF 393 renal is 85.8%; in the assay with SF-268 CNS it was 95.9%; in the assay on SF-295 CNS, 99.2%; with SF-539 CNS it was 94.7%; in the assay with UACC-257 melanoma, 99.1%; in the assay with M14 melanoma, 96.7%.
In the case of `Cc1cc(I)nc2ccccc12`, the growth was 95.1% in the assay with NCI-H23 lung; 104% with NCI-H226 lung; 102% in the assay with NCI-H322M lung; 106% in the assay on NCI-H460 lung; 93.5% in the assay on HOP-92 NSCLC; 111% with A549/ATCC NSCLC. Moreover, the growth is 105% with 786-0 renal; 106% in the assay with COLO 205 colon; 120% with DU-145 prostate; 108% with K-562 leukemia; 114% with MALME-3M melanoma; 99.7% in the assay on MDA-MB-231 breast. Besides, the growth was 122% in the assay on RXF 393 renal; 105% in the assay with SF-268 CNS; 101% with SF-295 CNS; 100% with SF-539 CNS; 119% in the assay with UACC-257 melanoma; 111% in the assay with M14 melanoma.
For the compound `NC1=C(Br)C(=O)c2ncccc2C1=O`, the growth in the assay with NCI-H23 lung was -46% (active); in the assay on NCI-H322M lung, 34.9%; with HOP-62 NSCLC, -73.1% (active); with NCI-H460 lung it was -73.9% (active); with HOP-92 NSCLC it was 34.5%; in the assay with NCI-H522 lung, -59.1% (active). In addition, the growth in the assay with A549/ATCC NSCLC is -52.6% (active); with 786-0 renal, 11.4%; with COLO 205 colon, 37.9%; in the assay on DU-145 prostate, -57.8% (active); in the assay on K-562 leukemia, -44.2% (active); in the assay on MALME-3M melanoma it was -85.9% (active). Moreover, the growth was 19.2% with MDA-MB-231 breast; 13.5% in the assay on RXF 393 renal; -43.9% (active) in the assay with SF-268 CNS; -84.3% (active) in the assay with SF-295 CNS; -91.5% (active) with SF-539 CNS; -58.4% (active) in the assay on UACC-257 melanoma. For the same compound, the growth with M14 melanoma is -88.7% (active).
As to `CC(C)(C)c1ccc(O)c(-c2ccccc2)c1`, the growth is 105% in the assay with NCI-H23 lung; 122% with NCI-H226 lung; 104% with NCI-H322M lung; 94.5% in the assay on HOP-92 NSCLC; 83.5% in the assay on NCI-H522 lung; 109% with A549/ATCC NSCLC. For the same compound, the growth in the assay with 786-0 renal is 109%; in the assay with COLO 205 colon, 105%; in the assay on DU-145 prostate, 115%; in the assay with K-562 leukemia it was 105%; in the assay with MALME-3M melanoma, 130%; in the assay on MDA-MB-231 breast, 120%. The growth is 112% in the assay on RXF 393 renal; 105% with SF-268 CNS; 126% in the assay with SF-295 CNS; 108% in the assay with SF-539 CNS; 90.1% in the assay on UACC-257 melanoma; 121% in the assay on M14 melanoma.
For the compound `O=C1/C(=C\c2ccc([N+](=O)[O-])cc2)CS(=O)(=O)C/C1=C/c1ccc([N+](=O)[O-])cc1`, the growth is -83.2% (active) in the assay with NCI-H23 lung; -93.7% (active) in the assay on NCI-H322M lung; -95.2% (active) with HOP-62 NSCLC; -54.5% (active) in the assay on NCI-H460 lung; -79.1% (active) with HOP-92 NSCLC; -79.9% (active) in the assay on NCI-H522 lung. Moreover, the growth in the assay on A549/ATCC NSCLC is -50% (active); in the assay with 786-0 renal, -96.5% (active); in the assay with COLO 205 colon, -82.4% (active); in the assay on DU-145 prostate it was -78.2% (active); with K-562 leukemia, -27.8% (active); in the assay with MALME-3M melanoma, -62.7% (active). The growth was -86.9% (active) in the assay on MDA-MB-231 breast; -100% (active) with RXF 393 renal; -49% (active) in the assay on SF-268 CNS; -16% (active) in the assay on SF-295 CNS; -64% (active) with SF-539 CNS; -89.8% (active) in the assay with UACC-257 melanoma. In the assay on M14 melanoma, the growth was -92.2% (active).
In the case of `O=[N+]([O-])c1ccc(N2CCN(Cc3ccccc3)CC2)c2c1no[n+]2[O-]`, the growth is 13% with NCI-H23 lung; 69.7% with NCI-H322M lung; -31.7% (active) in the assay with HOP-62 NSCLC; -70.8% (active) in the assay on NCI-H460 lung; 25.6% in the assay with HOP-92 NSCLC; -74.1% (active) in the assay on NCI-H522 lung. Moreover, the growth with A549/ATCC NSCLC was -40.2% (active); in the assay on 786-0 renal, -4.19% (active); in the assay with COLO 205 colon, -88.2% (active); with DU-145 prostate, 26.8%; with K-562 leukemia, -43.5% (active); with MALME-3M melanoma, 13.5%. Besides, the growth is -3.1% (active) with MDA-MB-231 breast; -5.34% (active) in the assay on RXF 393 renal; -1.56% (active) with SF-268 CNS; 6.45% (active) in the assay on SF-295 CNS; 0.0788% (active) in the assay on SF-539 CNS; 55.9% in the assay on UACC-257 melanoma. Further, the growth with M14 melanoma was 30.3%.
For `CCCCCCCCc1cc(Cl)c(O)c(Cl)c1`, the growth with NCI-H23 lung was 103%; in the assay on NCI-H322M lung it was 121%; with HOP-62 NSCLC, 105%; in the assay with NCI-H460 lung, 109%; in the assay on HOP-92 NSCLC, 99.5%; in the assay on NCI-H522 lung it was 97.6%. Also, the growth in the assay on A549/ATCC NSCLC is 98.5%; in the assay with 786-0 renal it was 108%; in the assay with COLO 205 colon it was 108%; in the assay on DU-145 prostate it was 103%; in the assay on K-562 leukemia, 104%; with MALME-3M melanoma, 100%. Moreover, the growth was 103% with MDA-MB-231 breast; 113% with RXF 393 renal; 98.5% in the assay on SF-268 CNS; 113% in the assay with SF-295 CNS; 99.5% with SF-539 CNS; 104% in the assay with UACC-257 melanoma. For the same compound, in the assay with M14 melanoma, the growth is 107%.
As to `CSc1nc(C)c(C(=O)CCN2CCN(c3ccccn3)CC2)s1`, the growth with NCI-H23 lung was 106%; in the assay on NCI-H226 lung, 107%; in the assay with NCI-H322M lung it was 107%; with NCI-H460 lung, 106%; in the assay with NCI-H522 lung, -64.2% (active); in the assay on A549/ATCC NSCLC, 102%. For the same compound, the growth in the assay on 786-0 renal is 101%; in the assay on DU-145 prostate, 102%; with K-562 leukemia, 93.6%; with MALME-3M melanoma, 102%; with MDA-MB-231 breast, 101%; in the assay with RXF 393 renal, 100%. In addition, the growth in the assay on SF-268 CNS is 102%; with SF-295 CNS it was 102%; in the assay on SF-539 CNS, 99%; in the assay with UACC-257 melanoma, 99.7%; in the assay on M14 melanoma it was 99.9%.
As for `CN(C)c1ccc(/C=C/c2nccc3ccccc23)cc1`, the growth with NCI-H23 lung was 81.9%; with NCI-H226 lung, 71.6%; with HOP-62 NSCLC, 87.9%; in the assay with NCI-H460 lung it was 74.3%; with HOP-92 NSCLC, 68.2%; in the assay with A549/ATCC NSCLC, 85.6%. Also, the growth was 103% in the assay with 786-0 renal; 91.4% in the assay with COLO 205 colon; 101% in the assay on DU-145 prostate; 92.8% with K-562 leukemia; 110% in the assay on MALME-3M melanoma; 51.3% in the assay on MDA-MB-231 breast. Further, the growth in the assay with RXF 393 renal is 102%; with SF-268 CNS, 97.2%; with SF-295 CNS, 79.1%; with SF-539 CNS it was 99%; with M14 melanoma, 88.8%.
